# TDP1 inh: qHTS Assay for Inhibitors of Tyrosyl-DNA Phosphodiesterase (TDP1); Tyrosyl-DNA phosphodiesterase 1 (Homo sapiens), Q9NUW8; recombinant TDP1, AlphaScreen DNA substrate cleavage; Potency, µM (top dose mostly 130 µM), for the others: at the highest dose activity change, negative = inhibition, actives largely listed as inhibitors; 0.28% of 350,000 active; AID 485290, 2010; also: % is scaled to controls: 0 for no effect and ±100 for the full control effect; nearly all actives have a fitted effect of over 40% in size
#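 Enzyme-compound mixtures sat 15 min at room temperature, followed by a 5 min reaction with 15 nM final substrate and 10 min with AlphaScreen beads. Recombinant human Tdp1 was used at 1 nM final.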
# TSG101-PTAP inh: qHTS Assay for Iinhibitors of HIV-1 Budding by Blocking the Interaction of PTAP/TSG101. AID 493005, 2010. Tumor susceptibility gene 101 protein (Homo sapiens), Q99816. Fluorescence polarization, FITC-PTAP peptide / Tsg101 binding. Potency, µM (series often up to 115 µM), without a hit: at the top dose activity change, negative = inhibition, actives largely listed as inhibitors. 340,000 tested, under 10 active; active = well fitted inhibition curve with a large enough effect in the main read-out, with a control signal flat, not every such curve was filed as active; inconclusive = small, poorly fitted or top-dose-only effect, or effect the other way, or a change in a side signal; inactive = no such curve, though single readings can be large or run the other way; also: % of control where 0% means no effect
#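 Tsg101 binding domain (10 uM final) was mixed with compound and a FITC-labeled PTAP peptide (50 nM final) in HEPES pH 7.5 buffer with NaCl, Tween 20, EDTA and TCEP; fluorescence polarization was read after 20 min at r.t.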
# Rango-impB inh: qHTS Assay for Inhibitors of Rango (Ran-regulated importin-beta cargo) - Importin beta complex formation | Importin subunit beta-1 (Homo sapiens), Q14974 | Rango CFP/YFP FRET sensor + importin beta, 45 min | Potency, µM (titrated, usually from 92.2 µM), for inactives: at the top dose inhibition of complex formation | 0.031% of 340,000 active | AID 540263, 2011; calls by dose curve;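 also: 0% = DMSO wells and 100% = buffer wells lacking importin beta; nearly all actives have a fitted effect of over 15% in size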
#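 Inhibition scored from the CFP 486 nm/YFP 530 nm FRET ratio 45 min after adding 0.125 microM importin beta to 50 nM Rango biosensor preincubated 5 min with compound (room temperature, PBS with DTT, Tween-20, BSA). No-importin wells as positive control.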
# Rango release inh: qHTS Assay for Inhibitors of RanGTP induced Rango (Ran-regulated importin-beta cargo) - Importin beta complex dissociation. Snurportin-1 (Homo sapiens) + GTP-binding nuclear protein Ran (Homo sapiens) + Importin …. Biochemical FRET Rango-importin beta, RanGTP-induced dissociation. Potency, µM (titrated, usually from 46.1 µM), for the others: at the top dose activity change, negative = inhibition. 0.071% of 340,000 active. AID 540253, 2011; calls by dose curve; also: % of control where 0% means no effect; nearly all actives have a fitted effect of over 45% in size
#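 FRET read at 45 min, room temperature: inhibitors block the CFP/YFP signal rise when RanGTP (0.6 uM Ran, 2 mM GTP, 0.2 uM RCC1) frees Rango (0.1 uM) from importin beta (0.25 uM). Pre-read after 5 min compound exposure flags interference.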
# ClpP mod: qHTS Assay for Activators of ClpP | ATP-dependent Clp protease proteolytic subunit (Bacillus subtilis (strain 168)), P80244 | purified B. subtilis ClpP, FRET peptide cleavage, 20 min | Potency, µM (doses to about 57.5 µM), for the others: at the highest dose activity change, negative = active | 1.9% of 340,000 active | AID 651965, 2013; active = well fitted falling curve with a large enough effect; inconclusive = small, poorly fitted or top-dose-only effect; inactive = no such curve, though single readings can be large or run the other way; also: the source files actives as falling curves though it sought activators and does not explain the sign; nearly all actives have a fitted effect of over 65% in size
#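 FRET quenching reversal measured ClpP activation: 10 microg/mL B. subtilis ClpP at pH 8 with the FRET-FV decapeptide, read at 430 nm after 320 nm excitation. The 20-min minus 0-min signal was scaled between DMSO/no-enzyme wells and ADEP (5.8 microM final).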
# 12-LOX inh: Primary qHTS assay for inhibitors of human arachidonate 12S-lipoxygenase (ALOX12): Round 2; Polyunsaturated fatty acid lipoxygenase ALOX12 (Homo sapiens), P18054; purified 12hLO, xylenol orange hydroperoxide absorbance; Potency, µM (doses to about 108 µM), for inactives: top-dose activity change, negative = inhibition, usual class: inhibitors; 1.1% of 580,000 active; also: % is scaled to controls: 0 for no effect and ±100 for the full control effect
# Target sequence (P18054 whole entry, looked up): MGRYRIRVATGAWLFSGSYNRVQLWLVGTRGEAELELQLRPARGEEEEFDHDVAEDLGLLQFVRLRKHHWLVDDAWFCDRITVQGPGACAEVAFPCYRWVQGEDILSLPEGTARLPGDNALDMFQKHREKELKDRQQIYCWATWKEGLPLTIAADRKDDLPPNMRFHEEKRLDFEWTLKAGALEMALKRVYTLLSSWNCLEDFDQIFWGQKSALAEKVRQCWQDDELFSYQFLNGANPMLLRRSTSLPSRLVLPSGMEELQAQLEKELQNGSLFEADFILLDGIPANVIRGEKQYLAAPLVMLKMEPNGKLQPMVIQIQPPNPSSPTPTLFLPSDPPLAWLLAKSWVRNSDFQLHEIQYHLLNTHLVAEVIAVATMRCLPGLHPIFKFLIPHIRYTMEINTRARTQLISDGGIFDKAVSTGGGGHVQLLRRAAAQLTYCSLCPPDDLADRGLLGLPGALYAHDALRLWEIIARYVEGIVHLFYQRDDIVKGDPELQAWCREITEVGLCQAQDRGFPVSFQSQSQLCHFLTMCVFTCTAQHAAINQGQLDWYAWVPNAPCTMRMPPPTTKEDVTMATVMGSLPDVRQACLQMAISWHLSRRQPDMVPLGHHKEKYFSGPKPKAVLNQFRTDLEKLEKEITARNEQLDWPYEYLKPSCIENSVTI
#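 Purified human 12hLO (150 nM final) in 25 mM Hepes, 0.01% Triton X-100, pH 7.0 was preincubated 15 min at room temperature with compound. Then 40 uM arachidonic acid was added, 30 min. Hydroperoxide was read by Fe-XO absorbance ratio 573/405 nm.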
# * hit, by the source's call; ? = inconclusive; nt = no result shown; [ ] = remark or other dose. An excerpt weighted towards active compounds, which were near 2.4% of everything screened. Unless noted, calls follow the shape of the dose curve; as a rule, active = well fitted curve in the direction sought with a large enough effect; inconclusive = small, poorly fitted or top-dose-only effect, or another doubt; inactive = no such curve, though single readings can be large; an effect the other way counts as inactive or inconclusive. Potency is read from the fitted curve at half-maximal effect.
SMILES,TDP1 inh,TSG101-PTAP inh,Rango-impB inh,Rango release inh,ClpP mod,12-LOX inh
Cc1cccc(C(=O)NC(=S)Nc2ccc(S(=O)(=O)N3CCCCC3)cc2)c1,4%,-3%,4%,-14%,-16%,11µM*
CCOC(=O)c1[nH]c2ccc(OC)cc2c1NC(=O)CN1CCN(c2ccccn2)CC1,-5%,nt,nt,nt,nt,nt
O=C1C=C(O)c2cccc(O)c2C1=O,nt,-2%,-4%,-10%,3%,35µM*
Cc1ccnc(NC(=S)NC(=O)/C=C/c2ccco2)c1,2%,0%,-2%,-8%,7%,-23%
Cc1ccc(-c2ccc(/C=N/NC(N)=S)o2)cc1,nt,-5%,-5%,7%,nt,45µM*
CCc1nnc(CN(C)C(=O)c2cccc(CCC(C)(C)O)c2)o1,nt,nt,nt,nt,nt,38%
C#CCOc1ccc(/C=C2/C(=O)ON=C2C)cc1Cl,nt,-8%,8%,14%,nt,8.9µM*
CCOC(=O)c1c(N)sc(N)c1C(=O)OCC,5%,-1%,?,-3%,2%,50µM*
CC(C)OC(=O)c1c(NC(=O)C2c3ccccc3Oc3ccccc32)sc2c1CCCC2,3%,nt,nt,nt,?,-18%
CCC1CCCCN1CC(O)Cn1c2ccccc2n2c(=O)cc(C)c(C#N)c12 (configuration not stated),-1%,-6%,3%,12%,28µM*,14%
O=C(Cc1ccccc1)Nc1ccnn1C1CCN(Cc2cccn2-c2ccccn2)CC1,nt,nt,nt,nt,nt,22%
CC(C)C1CN(C(=O)c2ccccc2-c2ncc[nH]2)CCC(=O)N1CC1CC1 (configuration not stated),nt,nt,nt,nt,nt,13%
COc1ccc(CNC(=O)c2cc3c(=O)n(Cc4cccnc4)ccc3nc2C)cc1,-1%,nt,nt,nt,25µM*,-18%
Clc1cccc(-c2nn3c(-c4ccc5ccccc5n4)nnc3s2)c1,nt,nt,nt,nt,nt,35µM*
O=C(N/N=C/c1cn(-c2cccs2)nc1-c1ccccc1)c1ccccc1Br,3%,-1%,4%,8%,22µM*,-12%
Cc1cccc(C(=O)NC(=S)NC(C)c2ccccc2)c1 (configuration not stated),nt,-3%,0%,0%,0%,6.3µM*
Cc1ccc(OCc2nnc(NC(=O)c3ccco3)s2)cc1,3%,0%,-6%,2%,0%,6%
Oc1ccc(/C=N/NC(=S)NC2CC3CCC2C3)cc1 (configuration not stated),6%,1%,0%,8%,nt,18µM*
CCCNC(=O)c1ccccc1NS(=O)(=O)c1ccc(OC)c(OC)c1,-5%,-12%,-7%,17%,32µM*,0%
Cc1ccsc1C(=O)N(Cc1ccncc1)C1CC1,nt,nt,nt,nt,nt,-3%
CC1CCN(C(=O)CSc2nc(N)c3c4c(sc3n2)CN(C)CC4)CC1,2%,1%,?,?,28µM*,nt
COc1cccc(-c2cncnc2NCCc2c[nH]c3ccc(OC)cc23)c1,nt,nt,nt,nt,nt,5%
COc1cccc(-c2cccc(CN3CCCC(C)(NC(C)=O)C3)c2)c1 (configuration not stated),nt,nt,nt,nt,nt,-50%[176 µM]
Cc1ccc(NC(=O)CNC(=O)c2ccco2)cc1Cl,4%,-1%,0%,17%,1%,-17%
O=[N+]([O-])c1cccc(-c2ccc(CN3CCN(c4ccccc4)CC3)o2)c1,nt,-1%,4%,19%,0%,7.1µM*
SMILES,TDP1 inh,TSG101-PTAP inh,Rango-impB inh,Rango release inh,ClpP mod,12-LOX inh
Cc1noc(C)c1[S+](=O)([O-])N1CCCC2(CC(c3cccc(C(F)(F)F)c3)=NO2)C1 (configuration not stated),nt,nt,nt,nt,nt,39%
CCOc1ccc(OC(=O)c2cccc(S(=O)(=O)N3CCN(C)CC3)c2)cc1,3%,-6%,4%,15%,32µM*,?
CCCC(=O)N/N=C/c1ccccc1,nt,nt,nt,nt,nt,14%
Nc1nc(=S)c2ncn([C@@H]3O[C@H](CO)[C@@H](O)[C@H]3O)c2[nH]1,nt,3%,-3%,-8%,3%,?
CN1CCN(C2CN(Cc3cn(Cc4cccc(C(F)(F)F)c4)nn3)S(=O)(=O)C2)CC1 (configuration not stated),nt,nt,nt,nt,0%,?
Cc1ccc(CNc2oc(-c3ccc(COc4ccc(C)cc4)o3)nc2C#N)cc1,10%,nt,nt,nt,25µM*,-3%
CCc1cc(=O)oc2cc(OCC(=O)NCc3ccncc3)c(Cl)cc12,nt,nt,nt,nt,nt,17%
COc1ccc(C(NC(=O)CC(C)C)NC(=O)CC(C)C)cc1OC,6%,1%,2%,-8%,1%,14%
COc1ccc(-c2cc(C(F)(F)F)nc(SCC(=O)Nc3ccc(O)cc3)n2)cc1OC,-5%,nt,nt,nt,-18%,0%
COC(=O)c1cc2sc(Cl)cc2n1Cc1cc(C)ccc1C,3%,nt,nt,nt,1%,-7%
CCC(=O)N1CCC[C@H](n2c(=O)n(C)c3cccnc32)C1,nt,nt,nt,nt,nt,-4%
Oc1ccc(Nc2nc(-c3ccc(F)cc3F)cs2)cc1,nt,nt,nt,nt,nt,7.9µM*
Cc1cc(NS(=O)(=O)c2ccc(NC(=S)NC(=O)c3ccccc3)cc2)no1,3%,-3%,1%,-1%,-1%,16µM*
O=C(O)C(c1c[nH]c2cc(Cl)ccc12)N1CCN(CCOc2ccc(Cl)cc2)CC1 (configuration not stated),nt,nt,nt,nt,nt,35µM*
Cc1ccc(C)c(S(=O)(=O)NCc2ccccc2S(=O)(=O)N2CCCCC2)c1,nt,nt,nt,nt,nt,-6%

# From PubChem
